# Measurements taken from the supplement of paper PMC3334620.
# Whole data set: some 33,000 sequences, median “E-score (-0.5 to 0.5)” near -0.036, cut for the highest 2% near 0.37. What follows is part of a selection rich in the highest values, with near analogues and random picks from the rest.
# Molecular target: T1, Yer064c (UniProt P40041)
# T1 sequence: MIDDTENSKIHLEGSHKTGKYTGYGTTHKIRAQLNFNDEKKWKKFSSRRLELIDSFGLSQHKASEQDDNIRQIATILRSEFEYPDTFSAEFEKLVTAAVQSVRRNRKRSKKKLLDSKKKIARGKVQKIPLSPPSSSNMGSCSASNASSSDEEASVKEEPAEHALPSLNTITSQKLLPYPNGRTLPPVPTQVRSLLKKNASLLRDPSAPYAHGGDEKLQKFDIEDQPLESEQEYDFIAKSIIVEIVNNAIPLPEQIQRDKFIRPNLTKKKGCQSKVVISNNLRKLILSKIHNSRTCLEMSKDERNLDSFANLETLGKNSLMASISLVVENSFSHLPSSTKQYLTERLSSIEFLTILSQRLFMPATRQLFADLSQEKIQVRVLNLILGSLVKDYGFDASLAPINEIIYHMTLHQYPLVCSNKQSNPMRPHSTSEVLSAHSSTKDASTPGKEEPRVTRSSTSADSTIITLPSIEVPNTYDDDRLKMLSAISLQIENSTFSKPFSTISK
# Experiment: PBM E-score (8-mer binding enrichment) (E-score (-0.5 to 0.5)); higher = stronger / more preferred TF binding
# Conditions: protein concentration: 200 nM; construct: GST-full length
# Method: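 Universal 'all 10-mer' protein binding microarrays (Agilent AMADID 015681) probed with GST-tagged S. cerevisiae TFs (full-length or DBD) made by in vitro transcription/translation (PURExpress), about 100-200 nM. Bound TF was detected with fluorescent anti-GST. Each ungapped 8-mer (which stands for itself and its reverse complement) is scored by the PBM enrichment score (E-score), a modified Wilcoxon-Mann-Whitney statistic from -0.5 to +0.5, computed with the Universal PBM Analysis Suite. Scale: above 0.35 generally sequence-specific binding.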
row,Sequence,PBM E-score
1,CAGACTAA,0.317
2,CTCAGTCC,0.255
3,GTTAATCA,0.451
4,AAGTCCCT,-0.127
5,CGACTCCG,0.332
6,ACGGAGAT,0.0115
7,CAGACTTC,-0.103
8,CACTCACA,0.0403
9,CATCACCC,-0.0525
10,ACAGAGTA,0.0495
11,AGACTCCG,0.367
12,GCAGTCAA,0.281
13,CCGGACTA,0.103
14,GAAGGATC,-0.0298
15,CAGAACTG,0.139
16,AAGTCAAC,0.367
17,AAAGCTTA,-0.0514
18,CGATGTAC,-0.0701
19,AGAGTCGC,0.396
20,ATTAGGCC,0.00222
21,CGAAGTCA,0.437
22,AGGTCACT,0.0701
23,ATGTTATA,-0.0918
24,ACCAACTG,-0.097
25,AAATGATT,0.437

row,Sequence,PBM E-score
1,GGACGTAC,-0.0832
2,CCTAGTCC,0.0749
3,AGTACTCG,0.261
4,AAATGATC,0.121
5,TCCCAGCA,-0.0166
6,ATAGTCAT,0.489
7,CTAGAGTC,0.366
8,GCGGAGTA,-0.0756
9,CCTTCGCA,-0.293
10,CACCCATC,0.102
11,GGGGTGGA,-0.205
12,CATGAGTA,0.341
13,GATTCACC,0.372
14,AGTCGCCG,0.36
15,CGCTCTAG,-0.196
16,AGACCAGG,-0.166
17,GTATCATA,0.0771
18,GCGTCGCA,0.0193
19,GATCATCC,0.171
20,CATGTCTA,0.205
21,GCACCCCC,-0.268
22,TACGACTA,0.415
23,ACTGACAC,0.0326
24,CGAGTCGC,0.383
25,CTTCAGGA,0.00919

row,Sequence,PBM E-score
1,GTCTGTCA,-0.107
2,GCTCATAC,-0.0113
3,AATGATTG,0.358
4,AGAAGTAT,0.0717
5,ATTGAATC,0.375
6,AGCCACTC,0.0575
7,AGAGAACT,-0.0782
8,AGTCATAT,0.484
9,ACCTTCGA,0.00431
10,AACTAAAA,0.0564
11,CCTCATGC,-0.144
12,CTAGTCGC,0.316
13,GACGACGA,0.00788
14,GAGACTTA,0.24
15,ACAGAGTC,0.37
16,AGTGACTG,0.403
17,AAGTAGTA,0.0556
18,TCTCATCA,0.115
19,GGGACTCA,0.405
20,CATTCACA,-0.00304
21,CTTACTCA,0.373
22,GCTAGTCA,0.448
23,GGATTCAA,0.18
24,TATTCCCA,0.00714
25,AATACCAA,-0.0127

row,Sequence,PBM E-score
1,GATTTGGA,0.0961
2,CTCATACA,0.184
3,ATGAATCA,0.48
4,TAATCACA,0.419
5,GCTTCGAC,-0.126
6,CGTTGCGC,-0.22
7,AGTCAAAC,0.35
8,AAGGAAGG,-0.0955
9,AGGCATCG,-0.125
10,AATTTTGT,0.161
11,AATTAATT,0.177
12,GTCACGAA,0.106
13,ACATCATC,0.212
14,TGCGGTAA,0.0977
15,AATCACGT,0.382
16,CTACAGAC,-0.184
17,ACAACGGT,-0.116
18,GAGGTAAA,0.122
19,ATTCCATA,-0.0291
20,CGTCGTCA,-0.142
21,GGCCGGGA,-0.134
22,ACGGCTAT,-0.24
23,AGAATCAA,0.243
24,CTGCATTC,-0.0186
25,AACTGGTA,-0.259

row,Sequence,PBM E-score
1,AGCGGCGA,-0.0237
2,AACGAGTT,0.0273
3,GGCCTGTA,-0.386
4,AGTCGATG,0.249
5,ATTTAATA,0.117
6,GAATCACC,0.456
7,AATATGGA,-0.0374
8,AGGAGTTG,-0.0388
9,ACACGACT,0.408
10,CCATAGTA,0.0975
11,GAGATTCA,0.238
12,TACGCAGA,0.1
13,CTATAGTC,0.37
14,GCGGACCA,-0.0691
15,AATCATCT,0.453
16,CTTTAACA,-0.0802
17,ACGAGTTG,-0.0661
18,ACAGGGAG,-0.0887
19,TGCTGAAA,-0.0596
20,CAGATTAA,0.183
21,CCTTTATC,-0.243
22,ATCATCGA,0.31
23,AGACTGCA,0.201
24,GATAGTAA,0.149
25,AGAGTCTC,0.332

row,Sequence,PBM E-score
1,CCGACAGC,-0.394
2,CGACTCTA,0.343
3,ATAGTTGC,0.0257
4,AGAGTCGG,0.326
5,CTAGTCAC,0.461
6,AGGTAGGC,-0.231
7,AAGTTGTA,-0.0146
8,ATTCTTCC,-0.102
9,GCCTGCGA,-0.22
10,CGTGCACG,0.0709
11,CGAAGTCG,0.286
12,ATGAAAGG,-0.0528
13,CAGTCGGC,0.122
14,AAAGTCCA,0.0185
15,CCACTAAG,0.0593
16,AATCATAG,0.433
17,AACTCACC,0.275
18,CTTTGAGA,0.179
19,AGTCAGAC,0.436
20,CTGCATCA,-0.0294
21,AGTCGTGA,0.375
22,AGGATTTC,-0.125
23,ACTCTCAC,0.173
24,CACAGTCG,0.203
25,GAGCGTCA,-0.0316

row,Sequence,PBM E-score
1,AGTCAGAT,0.427
2,ACCATACA,-0.0449
3,AGTCATAG,0.482
4,CGTCGAGA,0.0495
5,CAGTCGGA,0.118
6,GAGTCTGC,0.312
7,CGGCTACA,-0.00254
8,GGTAATGA,0.189
9,AGTCACTG,0.457
10,ATTCATCG,0.205
11,AGTGACCC,-0.0592
12,AGCTAGAT,-0.12
13,ATCTCTAG,-0.0229
14,ATTTTCAG,-0.135
15,AGCTGACC,-0.078
16,TAGAGAGA,0.0957
17,CCTGCCAG,-0.212
18,CGTCTCCC,-0.223
19,GCTGACTA,0.467
20,ACTTAGTA,0.162
21,AAACGAGA,0.0214
22,AGGATAGG,-0.0969
23,CCATCATA,-0.0232
24,ATTCGCGA,0.122
25,GATTCAAA,0.371

row,Sequence,PBM E-score
1,GAGTCGCC,0.439
2,AGACTATC,0.35
3,ACCAGCGC,-0.221
4,CTGGTTAA,0.162
5,TAGCTCCA,-0.0907
6,GGTATCAA,0.0678
7,ACAAGACA,-0.114
8,ACGACTAC,0.415
9,GTCACAAC,0.213
10,AAATAGTT,-0.0372
11,AGACGACT,0.397
12,ATGATTCG,0.437
13,CGCGAGCC,0.0358
14,AATCAGGC,0.306
15,GACTCATC,0.478
16,AATTCATA,0.0256
17,GACCTTTA,-0.0143
18,GTAAGGTA,0.00781
19,ACACTCCG,-0.136
20,CCTGAGTA,0.234
21,ACCATACT,0.0817
22,CCGCGATA,-0.0471
23,ACCTGAAA,-0.0522
24,AGTCAGGG,0.439
25,AATCATTA,0.397

row,Sequence,PBM E-score
1,AGACTCCA,0.323
2,AGGAGCTC,-0.0695
3,CAATAGTG,0.0438
4,GCAAAGCC,-0.263
5,CCCATGCC,-0.231
6,TACTACAA,0.119
7,AATCTTAT,0.207
8,GTACTCAC,0.387
9,AGTCTCCA,0.27
10,ACGCGACA,-0.128
11,GAACCAGA,0.0172
12,CACCTAGG,0.0188
13,TGACTACA,0.476
14,CCTCACCG,-0.033
15,AGAATCCC,0.0788
16,CCTCATCG,-0.207
17,GGTGACCA,0.0718
18,TAGGACTA,0.357
19,AATCACCC,0.426
20,AATAGTCA,0.478
21,CTCTCCAC,-0.0601
22,CTAGTCAA,0.383
23,CAACGTGC,-0.137
